Compounds without any hit were thinned out: in the full panel of roughly 79,000, 15% have a hit. Activity calls are given as the source filed them. No stated cut-off is given here; in the data, active means growth inhibition above about 70%; inactive means the rest.
How the values were obtained:
[1] = NCI Yeast Anticancer Drug Screen. Data for the rad52 strain (AID 147);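 further: 0% = growth of vehicle-treated control cultures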; details: S. cerevisiae rad52 mutant growth inhibition, active compounds read high
Outline: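 Measured: yeast growth inhibition. System: strain with a defined DNA damage repair alteration. Reference: vehicle-treated control cultures.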

[2] = NCI Yeast Anticancer Drug Screen. Data for the wt1 strain (AID 149);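 further: 0% = growth of vehicle-treated wt1 cultures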; details: S. cerevisiae wt1 strain (SPY 50644) growth inhibition, active compounds read high
Outline: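 wt1 yeast, compound-treated; % growth inhibition vs vehicle control.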

[3] = NCI Yeast Anticancer Drug Screen. Data for the rad50EPP+ strain (AID 151);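 further: 0% = growth of vehicle-treated control cultures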; details: S. cerevisiae rad50 mutant strain, active compounds read high
Outline: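 One strain with a rad50 alteration (rad50EPP+) was compound-treated, its growth then compared to that of vehicle controls.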

[4] = NCI Yeast Anticancer Drug Screen. Data for the rad50 strain (AID 155);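 further: 0% = growth of vehicle-only cultures of the same strain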; details: S. cerevisiae rad50 strain growth inhibition, active compounds read high
Outline: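 Genetically altered yeast (DNA repair pathway); compound treatment; growth inhibition vs vehicle ctrl.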

[5] = NCI Yeast Anticancer Drug Screen. Data for the mec2-1 strain (AID 157); details: S. cerevisiae mec2-1 strain, active compounds read high
Outline: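 Test agents were screened against the mec2-1 yeast strain, with defined DNA repair or cell cycle alteration. Growth was scored as inhibition against vehicle-only controls.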

[6] = NCI Yeast Anticancer Drug Screen. Data for the rad14 strain (AID 159);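 further: 0% = growth of vehicle-treated control cultures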; details: S. cerevisiae rad14 strain growth inhibition, active compounds read high
Outline: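 Test compounds were applied to a repair-deficient yeast strain. Its growth was then compared with that of cultures given vehicle alone, and inhibition was expressed relative to those controls.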

[7] = NCI Yeast Anticancer Drug Screen. Data for the sgs1 mgt1 strain (AID 161);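 further: 0% = growth of cultures given vehicle only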; details: S. cerevisiae sgs1 mgt1 strain, active compounds read high
Outline: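 Mutant yeast exposed to compound; growth scored against vehicle-only wells.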

[8] = NCI Yeast Anticancer Drug Screen. Data for the CLN2oe strain (AID 163);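 further: 0% = growth of vehicle-only control cultures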; details: S. cerevisiae CLN2oe strain, active compounds read high
Outline: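 Here, growth inhibition in a cell-cycle-altered yeast strain after compound exposure was quantified against vehicle control growth.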

[9] = NCI Yeast Anticancer Drug Screen. Data for the cln2 rad14 strain (AID 165);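 further: 0% = growth equal to vehicle treated cultures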; details: S. cerevisiae cln2 rad14 strain, active compounds read high
Outline: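 Growth of compound-exposed yeast (cln2 rad14 genotype) measured and expressed as inhibition relative to vehicle.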

[10] = NCI Yeast Anticancer Drug Screen. Data for the bub3 strain (AID 167); details: S. cerevisiae bub3 mutant strain, active compounds read high
Outline: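 Yeast carrying a defined mutation is treated with each compound, and growth is compared with that of vehicle-exposed cells to give inhibition.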

[11] = NCI Yeast Anticancer Drug Screen. Data for the wt2 strain (AID 169);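 further: 0% = growth of vehicle-treated yeast cultures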; details: S. cerevisiae wt2 strain growth inhibition, active compounds read high
Outline: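 Genetically defined yeast strains from a DNA-repair/cell-cycle panel were used. Compound-exposed yeast growth was measured, and the inhibition was calculated relative to vehicle treatment.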

[12] = NCI Yeast Anticancer Drug Screen. Data for the mlh1 strain (AID 171);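 further: 0% = growth of vehicle-treated control cultures of the same strain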; details: S. cerevisiae mlh1 strain growth inhibition, active compounds read high
Outline: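 Here the genetically defined yeast mutant is grown with each compound, and the extent to which its growth falls below that of vehicle-exposed cells is reported.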

[13] = NCI Yeast Anticancer Drug Screen. Data for the sgs1 strain (AID 173);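 further: 0% = growth of vehicle-only control cultures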; details: S. cerevisiae sgs1 mutant, active compounds read high
Outline: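 Relative growth inhibition, referenced to vehicle, was determined in a yeast strain with a defined alteration affecting DNA damage repair or cell cycle control after compound exposure.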

[14] = NCI Yeast Anticancer Drug Screen. Data for the rad18 strain (AID 177); details: S. cerevisiae rad18 mutant growth inhibition, active compounds read high
Outline: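 Screen uses a yeast strain with a defined lesion in DNA damage repair; compound effect is read as loss of growth compared to untreated vehicle cultures.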

[15] = at 5.0 µM (retest, dose inferred, filed as 0.5)
[16] = at 50.0 µM (retest, dose inferred, filed as 5.0)

Measured: growth inhibition

CCNc1ccc2c(c1)C(=O)N(OS(C)(=O)=O)C2=O
active: [1]; at 100.0 µM 79% | [4]; at 50.0 µM 96.8% | [4]; at 100.0 µM 88% | [7]; at 50.0 µM 85.6% | [14]; at 100.0 µM 73%
inactive: [1]; at 1.2 µM 1% | [1]; at 3.7 µM 1% | [1]; at 11.0 µM 5% | [1]; at 33.0 µM 23% | [2]; at 1.2 µM 1% | [2]; at 3.7 µM 5% | [2]; at 11.0 µM 4% | [2]; at 33.0 µM 10% | [2]; at 100.0 µM 31% | [3]; at 1.2 µM 7% | [3]; at 3.7 µM 6% | [3]; at 11.0 µM 7% | [3]; at 33.0 µM 11% | [3]; at 100.0 µM 27% | [4]; at 1.2 µM 2% | [4]; at 3.7 µM 2% | [4]; [15] 4% | [4]; at 11.0 µM 8% | [4]; at 33.0 µM 18% | [4]; [16] 18% | [5]; at 1.2 µM 6% | [5]; at 3.7 µM 10% | [5]; [15] 4% | [5]; at 11.0 µM 14% | [5]; at 33.0 µM 21% | [5]; [16] 23% | [5]; at 50.0 µM 61% | [5]; at 100.0 µM 7% | [6]; at 1.2 µM 3% | [6]; at 3.7 µM 0% | [6]; at 11.0 µM 3% | [6]; at 33.0 µM 16% | [6]; at 100.0 µM 34% | [7]; [15] 3% | [7]; [16] 12% | [8]; at 1.2 µM 5% | [8]; at 3.7 µM -6% | [8]; at 11.0 µM 4% | [8]; at 33.0 µM 15% | [8]; at 100.0 µM 40% | [9]; [15] 8% | [9]; [16] 21% | [9]; at 50.0 µM 69.6% | [10]; at 1.2 µM -2% | [10]; at 3.7 µM -2% | [10]; [15] -1% | [10]; at 11.0 µM 0% | [10]; at 33.0 µM 8% | [10]; [16] 12% | [10]; at 50.0 µM 24.5% | [10]; at 100.0 µM 26% | [11]; at 1.2 µM 0% | [11]; at 3.7 µM 1% | [11]; at 11.0 µM 1% | [11]; at 33.0 µM 6% | [11]; at 100.0 µM 41% | [12]; at 1.2 µM 3% | [12]; at 3.7 µM 3% | [12]; at 11.0 µM 5% | [12]; at 33.0 µM 12% | [12]; at 100.0 µM 42% | [13]; at 1.2 µM 2% | [13]; at 3.7 µM 3% | [13]; at 11.0 µM 6% | [13]; at 33.0 µM 15% | [13]; at 100.0 µM 62% | [14]; at 1.2 µM 4% | [14]; at 3.7 µM 2% | [14]; at 11.0 µM 3% | [14]; at 33.0 µM 14%

— PubChem BioAssay (NCI)
